Potency, outcome and max response data for 15 molecules are collected here from PubChem BioAssay (Tox21).

Experiment [1] can be described thus: qHTS assay to identify small molecule agonists of the hypoxia (HIF-1) signaling pathway - cell viability counter screen (AID 1224844; calls by dose curve; also: nearly all actives have a fitted effect of over 50% in size; also: potency is read from the fitted curve at half-maximal effect). A digest of the protocol: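 HRE-bla ME-180; 0.5% dFBS; cpd 17 h, 37C, 5% CO2; CellTiter-Glo lum., 30 min RT, post-FRET read, same wells.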
(qHTS replaces the single test concentration by a dilution series.)

Experiment [2] is described as follows: qHTS assay to identify small molecule agonists of H2AX (AID 1224845; active = well fitted activation curve with a large enough effect in the signal ratio in the repeat runs, not every such curve was filed as active; the % refers to the signal ratio). The essentials:
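Wild-type CHO-K1 cells plated overnight, then exposed 3 hr at 37C to compounds at 15 concentrations (0.76% DMSO). Lysed, then HTRF anti-pH2AX(S139)-cryptate/anti-H2AX-d2 detection after 24 hr at room temperature; emissions 665 and 620 nm.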

Experiment [3] is described as follows: qHTS assay to identify small molecule agonists of the hypoxia (HIF-1) signaling pathway (AID 1224846; active = well fitted activation curve with a large enough effect in the signal ratio in the repeat runs, not every such curve was filed as active; the % refers to the signal ratio). The essentials:
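Reporter induction in HRE-bla ME-180 cells is taken as agonism: cells sit 5 hrs after plating, receive compounds or DMSO only, incubate 17 hrs at 37C under 5% CO2, and are loaded with CCF4-AM for beta-lactamase FRET measurement.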

Experiment [4] can be described thus: qHTS assay to identify small molecule agonists of H2AX - cell viability counter screen (AID 1224847; calls by dose curve; also: top concentration of the series differs between compounds; nearly all actives have a fitted effect of over 30% in size). A digest of the protocol: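 CHO-K1 cells plated overnight at 37C, then exposed 3 h at 37C to compounds at 15 concentrations (0.76% DMSO final). Viability by CellTiter-Glo luminescence after 30 min at room temperature.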
The nature of experiment [5]: qHTS RealTime-Glo MT Cell Viability Assay in HepG2 cells - 24 hour (AID 1224867). Also: nearly all actives have a fitted effect of over 50% in size. A digest of the protocol:
(§1)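 HepG2 suspension premixed with RealTime-Glo reagents is plated at 600 cells per well and left 5 h at 37 C/5% CO2. Compounds in DMSO then go in, and bioluminescence reflecting viable cell number is recorded over 40 h.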

Experiment [6] can be described thus: qHTS RealTime-Glo MT Cell Viability Assay in HEK293 cells - 32 hour (AID 1224868). Also: top concentration of the series differs between compounds; nearly all actives have a fitted effect of over 50% in size. The essentials:
(§2)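 Reads taken at 0, 8, 16, 24, 32 and 40 h from the same wells. HEK293 cells (600/well) carried RealTime-Glo reagents from seeding, with compound added after a 5 h settle at 37 C.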

The nature of experiment [7]: A CellTox Green Cytotoxicity Assay to monitor cytotoxicity in HEK293 cells - 0 hour (AID 1224869). Also: nearly all actives have a fitted effect of over 50% in size. A digest of the protocol:
(§3)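 Tox21 screen in HEK293: membrane-impermeant cyanine dye fluoresces on binding dead-cell DNA; compound pinned 5 h post-seeding, plates held at 37 C, signal read repeatedly through 40 h.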

Experiment [8] in a line: qHTS RealTime-Glo MT Cell Viability Assay in HepG2 cells - 40 hour (AID 1224870). Also: nearly all actives have a fitted effect of over 50% in size. The essentials:
(§4)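 HepG2 cells mixed with RealTime-Glo MT reagents (NanoLuc plus cell-permeant prosubstrate) were seeded at 600 cells/well, incubated 5 h at 37 C/5% CO2, then pinned with compounds in DMSO; nonlytic luminescence tracked viability during 40 h treatment.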

A short description of experiment [9]: A CellTox Green Cytotoxicity Assay to monitor cytotoxicity in HEK293 cells - 40 hour (AID 1224871). Also: nearly all actives have a fitted effect of over 45% in size. The essentials: as §3
The nature of experiment [10]: qHTS RealTime-Glo MT Cell Viability Assay in HEK293 cells - 16 hour (AID 1224872). The essentials:
as §2

Experiment [11] in a line: A CellTox Green Cytotoxicity Assay to monitor cytotoxicity in HEK293 cells - 24 hour (AID 1224875). Also: series mostly up to about 77 µM; nearly all actives have a fitted effect of over 45% in size. The essentials: as §3
Experiment [12] can be described thus: A CellTox Green Cytotoxicity Assay to monitor cytotoxicity in HepG2 cells - 16 hour (AID 1224876). Also: nearly all actives have a fitted effect of over 45% in size. The essentials: (§5)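 Measurements at 0, 8, 16, 24, 32 and 40 h of treatment captured CellTox Green fluorescence in HepG2 cells that had been co-plated with reagent and preincubated 5 h at 37 C/5% CO2.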
Experiment [13] can be described thus: qHTS RealTime-Glo MT Cell Viability Assay in HepG2 cells - 32 hour (AID 1224877). Also: nearly all actives have a fitted effect of over 55% in size. A digest of the protocol: as §1
Experiment [14] can be described thus: A CellTox Green Cytotoxicity Assay to monitor cytotoxicity in HepG2 cells - 24 hour (AID 1224878). Also: nearly all actives have a fitted effect of over 45% in size. A digest of the protocol:
as §5

Experiment [15] can be described thus: A CellTox Green Cytotoxicity Assay to monitor cytotoxicity in HepG2 cells - 40 hour (AID 1224879). Also: nearly all actives have a fitted effect of over 40% in size. The essentials:
as §5

Experiment [16] is described as follows: qHTS RealTime-Glo MT Cell Viability Assay in HEK293 cells - 0 hour (AID 1224880). The essentials:
(§6)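 HEK293 + NanoLuc + prosubstrate, 600 cells/well; 5 h, 37 C/5% CO2; compound 23 nL in DMSO by pintool; 37 C; luminescence read at 0, 8, 16, 24, 32 and 40 h time points.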

A short description of experiment [17]: qHTS RealTime-Glo MT Cell Viability Assay in HepG2 cells - 8 hour (AID 1224873). Also: nearly all actives have a fitted effect of over 55% in size. A digest of the protocol:
as §4

Experiment [18] is described as follows: qHTS RealTime-Glo MT Cell Viability Assay in HEK293 cells - 40 hour (AID 1224874). Also: nearly all actives have a fitted effect of over 50% in size. Particulars: RealTime-Glo luminescence; max response: active compounds read low. The essentials: as §6

Unmarked numbers belong to inactive results. Results filed as inconclusive are left out. Active and inactive are the calls of the source. Unless noted, calls follow the shape of the dose curve; as a rule, active = well fitted curve in the direction sought with a large enough effect in the repeat runs; inconclusive = weak or mixed curves; inactive = no such curve, though single readings can be large; an effect the other way counts as inactive or inconclusive.
% is scaled to controls: 0 for no effect and ±100 for the full control effect.

Take `COc1cc(N)c(Cl)cc1C(=O)NC1CN2CCC1CC2` (stereo not drawn): the Potency entry in experiment [1], in experiment [2], in experiment [4], in experiment [5], in experiment [6] and in experiment [7] was “inactive” each time. Also, the Potency result in experiment [8], in experiment [9], in experiment [10], in [11], in experiment [12] and in experiment [13] was “inactive” throughout. Further, the Potency result in [14], in [15] and in experiment [16] was “inactive” in each case. Also, the outcome in experiment [3] was inactive.
`CC(C)CCCCCOC(=O)c1ccccc1C(=O)OCCCCCC(C)C`: the Potency entry in experiment [1], in [2], in experiment [4], in experiment [5], in [6] and in experiment [7] was “inactive” throughout. Also, the Potency entry in experiment [8], in experiment [10], in experiment [17], in experiment [11], in experiment [12] and in experiment [13] was “inactive” in each case. Besides, the Potency result in experiment [14], in experiment [15] and in [16] was “inactive” each time. In addition, the molecule was classed as inactive in experiment [3]. The max response in experiment [18] is -3.2%.
As for `BrCC(Br)c1ccccc1` (stereo not drawn), the Potency entry in experiment [1], in [2], in experiment [4], in experiment [5], in experiment [6] and in experiment [7] was “inactive” throughout. Moreover, the Potency result in [8], in experiment [9], in experiment [10], in [11], in experiment [12] and in experiment [13] was “inactive” each time. In addition, the Potency result in [14], in [15] and in [16] was “inactive” throughout. In addition, the molecule was classed as inactive in [3].
For the molecule `COc1ccc(OC)c(C=O)c1`, the Potency entry in [1], in experiment [2], in [4], in experiment [5], in experiment [7] and in experiment [8] was “inactive” throughout. In addition, the Potency entry in experiment [9], in experiment [17], in [11], in experiment [12], in experiment [13] and in experiment [14] was “inactive” in each case. Further, in experiment [15], the Potency entry was “inactive”. In experiment [3], the outcome was inactive.
With `N#CCCSCCC#N`, the Potency result in experiment [1], in experiment [2], in experiment [4], in experiment [5], in experiment [6] and in experiment [7] was “inactive” each time. The Potency result in experiment [8], in experiment [9], in experiment [10], in [11], in [12] and in experiment [13] was “inactive” in each case. Moreover, the Potency entry in [14], in experiment [15] and in experiment [16] was “inactive” throughout. Besides, the molecule was classed as inactive in experiment [3]. Also, the max response in experiment [18] is 8.18%.
Consider `CCCCCCCCCBr`, for which the Potency entry in experiment [1], in experiment [2], in experiment [4], in experiment [5], in [6] and in [7] was “inactive” each time. Further, the Potency entry in experiment [8], in [9], in experiment [10], in experiment [17], in [11] and in experiment [12] was “inactive” each time. For the same molecule, the Potency result in [13], in [14], in [15] and in experiment [16] was “inactive” throughout. For the same molecule, in [3], the molecule was called inactive. The max response in experiment [18] was -6.03%.
Turning to `Clc1ccc(Oc2ccccc2)cc1`, the Potency result in experiment [1], in [2], in experiment [4], in experiment [5], in experiment [6] and in [7] was “inactive” throughout. In addition, the Potency result in [8], in experiment [10], in experiment [17], in [12], in [13] and in [14] was “inactive” each time. The Potency entry in experiment [15] and in experiment [16] was “inactive” each time. Besides, the molecule was classed as inactive in experiment [3]. Also, in experiment [18], the max response was -29.2%.
In the case of `ClC1=C(Cl)[C@]2(Cl)[C@H]3[C@H]([C@H]4C=C[C@H]3C4)[C@@]1(Cl)C2(Cl)Cl`, the Potency entry in experiment [1], in [2], in [4], in experiment [5], in experiment [6] and in [7] was “inactive” in each case. Moreover, the Potency entry in [8], in [10], in [17], in experiment [11], in experiment [12] and in experiment [13] was “inactive” in each case. Besides, the Potency entry in [14], in experiment [15] and in experiment [16] was “inactive” each time. Besides, the result in experiment [3] was inactive. In addition, the max response in [18] was -13.1%.
As for `CN(CCCC(=O)c1cccnc1)N=O`, the Potency entry in [1], in experiment [2], in [4], in experiment [5], in [6] and in [7] was “inactive” in each case. For the same molecule, the Potency result in experiment [9], in experiment [10], in experiment [11], in [13], in [14] and in experiment [15] was “inactive” each time. Besides, the Potency entry in [16] was “inactive”. In addition, in [3], the result was inactive.
Turning to `ClC(Cl)=C(Cl)Cl`, the Potency entry in experiment [1], in experiment [2], in [4], in [5], in [6] and in experiment [7] was “inactive” throughout. Moreover, the Potency result in experiment [8], in [9], in [10], in experiment [17], in experiment [11] and in experiment [12] was “inactive” throughout. In addition, the Potency entry in experiment [13], in experiment [14], in experiment [15] and in [16] was “inactive” each time. In experiment [3], the molecule was called inactive. Besides, the max response in experiment [18] is 0.0111%.
Regarding `c1ccc(OCC2CO2)cc1` (stereo not drawn), the Potency entry in [1], in [2], in [4], in [5], in [6] and in experiment [7] was “inactive” throughout. For the same molecule, the Potency entry in experiment [8], in experiment [9], in experiment [10], in experiment [17], in experiment [11] and in [12] was “inactive” in each case. Moreover, the Potency result in [13], in experiment [14], in [15] and in experiment [16] was “inactive” each time. Also, the molecule was classed as inactive in experiment [3]. In addition, in experiment [18], the max response is 7.88%.
Turning to `NC(=O)c1ccc(N)nc1`, the Potency in experiment [1] was 15.5 µM (active). In addition, the Potency result in experiment [2], in experiment [4], in experiment [5], in [7], in experiment [8] and in experiment [9] was “inactive” throughout. Also, the Potency entry in [10], in experiment [17], in [11], in experiment [12], in [13] and in experiment [14] was “inactive” in each case. The Potency entry in [15] and in [16] was “inactive” in each case. Also, the call in [3] was inactive.
On to `COc1ccc([N+](=O)[O-])cc1O`, for which the Potency result in [1], in [2], in experiment [4], in [6], in experiment [7] and in experiment [8] was “inactive” in each case. Also, the Potency entry in experiment [9], in experiment [10], in [17], in [11], in experiment [12] and in experiment [13] was “inactive” throughout. Further, the Potency result in [14], in experiment [15] and in experiment [16] was “inactive” in each case. For the same molecule, the result in experiment [3] was inactive. In addition, in [18], the max response is 1.5%.
As for `CCN`, the Potency result in experiment [1], in experiment [2], in experiment [4], in [5], in experiment [6] and in [7] was “inactive” in each case. The Potency entry in [8], in experiment [9], in [10], in experiment [11], in experiment [12] and in [13] was “inactive” in each case. In addition, the Potency entry in [14], in experiment [15] and in experiment [16] was “inactive” each time. In experiment [3], the molecule was called inactive. Moreover, the max response in experiment [18] is 19.6%.
For the molecule `CC(=[OH+])/C=C(/C)[O-].CC(=[OH+])/C=C(\C)[O-].CC(=[OH+])/C=C(\C)[O-].[Al]`, the Potency entry in experiment [1], in experiment [2], in [4], in [5], in experiment [6] and in experiment [7] was “inactive” throughout. The Potency entry in experiment [8], in experiment [9], in experiment [10], in experiment [17], in [11] and in experiment [12] was “inactive” each time. The Potency result in experiment [13], in [14], in experiment [15] and in experiment [16] was “inactive” throughout. Also, the call in experiment [3] was inactive.
